In the library only some 3% were active in any assay of this set; here they are far more common.
EWS-Fli block: EWS/Fli transcriptional activity inhibition; A673 NR0B1-luciferase reporter, viability-normalised; inhibition, % at 12.6 µM; hit rate 0.67% among 350,000;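 active = mean inhibition of at least 50% after viability correction, with every replicate also passing that limit; inconclusive = mean reaches 50% but only one of two replicates passes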;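 also: firefly luciferase signal divided by Alamar Blue viability fluorescence both relative to DMSO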
Peg3 prom inh-1: Peg3 promoter activity inhibition; HeLa PEG-Prom luciferase reporter, luminescence, overnight; inhibition, % at 20 µM; hit rate 1.7% among 360,000;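 active = inhibition of at least 50% at 20 µM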
Shn3 3UTR inh: reduces Shn3 3'UTR luciferase signal in osteoblasts; Clone20 osteoblast Shn3 3'UTR firefly luciferase, 24 h; inhibition, % at 12.5 µM; hit rate 0.52% among 360,000; AID 588674;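 active = mean inhibition of at least 75% with every replicate also reaching 75%; inconclusive = mean inhibition at least 75% but some replicate below; inactive = mean inhibition below 75%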;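 also: 0% = median of neutral control wells and 100% = pilot-screen positive control compound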
PAX8 inh HTS: inhibitors of PAX8 transcriptional activity in RMG-I cells; RMG-I TPO-luciferase reporter, SteadyGlo, 24 h; inhibition, % at 12.6 µM; hit rate 1.2% among 360,000; AID 652154;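 active = mean replicate inhibition at least 60% with every replicate also reaching 60%; inconclusive = only one of the two criteria is met; inactive = mean below 60% and not all replicates reaching 60%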;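 also: luciferase light reporting Pax8 driven TPO promoter activity; plate controls were median of neutral control wells for no effect and mitoxantrone controls for full effect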
ABHD5 PLIN5 PPI: ABHD5-PLIN5 protein interaction inhibition | inhibition, % at 4 µM | AID 602281 | hit rate 0.78% among 360,000 | Split G. princeps luciferase complementation, luminescence, 4 h;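 active = inhibition above the mean inhibition across every tested compound plus 3 SD, cut at about 22% in these data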;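 also: 0% = DMSO only wells and the 100% control is not disclosed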
Target sequence (Q00G26 whole entry, looked up): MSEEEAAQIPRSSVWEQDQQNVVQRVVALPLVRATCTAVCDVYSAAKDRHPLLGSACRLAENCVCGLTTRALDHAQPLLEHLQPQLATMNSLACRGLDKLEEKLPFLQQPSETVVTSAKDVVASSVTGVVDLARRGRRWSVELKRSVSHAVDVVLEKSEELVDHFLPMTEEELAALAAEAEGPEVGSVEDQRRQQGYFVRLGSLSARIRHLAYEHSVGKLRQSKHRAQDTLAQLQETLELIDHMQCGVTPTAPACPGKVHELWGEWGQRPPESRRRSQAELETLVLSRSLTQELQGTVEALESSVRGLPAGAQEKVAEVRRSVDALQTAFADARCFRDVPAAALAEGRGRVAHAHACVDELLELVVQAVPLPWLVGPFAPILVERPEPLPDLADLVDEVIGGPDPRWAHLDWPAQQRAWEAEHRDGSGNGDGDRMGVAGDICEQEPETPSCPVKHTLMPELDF
Target sequence (Q8WTS1 whole entry, looked up): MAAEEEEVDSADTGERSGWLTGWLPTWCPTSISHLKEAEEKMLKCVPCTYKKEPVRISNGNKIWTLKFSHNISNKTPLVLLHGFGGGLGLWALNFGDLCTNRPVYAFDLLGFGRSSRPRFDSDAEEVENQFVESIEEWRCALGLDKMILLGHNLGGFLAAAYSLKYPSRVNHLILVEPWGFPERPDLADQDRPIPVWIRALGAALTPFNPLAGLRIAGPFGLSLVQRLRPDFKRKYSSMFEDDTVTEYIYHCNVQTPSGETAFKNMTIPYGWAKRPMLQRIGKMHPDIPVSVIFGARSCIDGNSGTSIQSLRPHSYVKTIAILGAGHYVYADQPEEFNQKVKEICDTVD
TRPM1 prom inh: inhibitors of MITF-driven TRPM1 promoter in melanoma cells; AID 488899; inhibition, % at 12.5 µM; hit rate 0.83% among 330,000; SK-MEL-5 TRPM1 promoter luciferase, 24 h;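 active = mean inhibition across replicates of 60% or more, whatever share of single replicates reaches that level; inconclusive = some that reach 60%, reason not given; inactive = mean inhibition across replicates below 60%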
Peg3 prom inh-2: confirmation of Peg3 promoter inhibitors; shares compounds with Peg3 prom inh-1; inhibition, % at 20 µM; AID 602417; HeLa PEG-Prom luciferase reporter, luminescence, overnight; hit rate 84% among 1,300;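 active = at 20 µM dose, 40% or more inhibition averaged across four replicates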
* hit, by the source's call; ? = inconclusive; . = no result given; ! = not confirmed by another sample.

SMILES	EWS-Fli block	Peg3 prom inh-1	Shn3 3UTR inh	PAX8 inh HTS	ABHD5 PLIN5 PPI	TRPM1 prom inh	Peg3 prom inh-2
O=[N+]([O-])c1ccc(O)c([N+](=O)[O-])c1	-2	-2	-15	4	4	-6	.
CCN(CCCl)c1cc(CN(C)C)cc(NC(=O)c2ccc(C(=O)Nc3cc(CN(C)C)cc(N(CC)CCCl)c3)cc2)c1	60*	101*	96*	108*	12	98*	99*
CN1C(=O)C(=Cc2ccccc2OCc2ccc(Cl)cc2)C(=O)N(C)C1=O	-27	-102	-9	-24	1	-5	.
COC(=O)[C@@H]1[C@@H](CO)[C@@H]2Cn3c(ccc(-c4cccc(F)c4)c3=O)[C@H]1N2Cc1ccncc1	-2	.	.	-6	.	.	.
CN(C)c1ccc(/C=C/C=C2/C(=O)NC(=O)N(c3ccccc3)C2=O)cc1	57*	103*	19	32	-1	83*	.
C/C=C/c1ccc(C2[C@@H]3CN(C(=O)C4CCOCC4)C[C@H]2N3)cc1 (stereo not given in full)	-18	.	.	-10	.	.	.
Cc1c(C(=O)N2CCC3(CC2)OCCO3)sc2ncnc(N3CCN(c4ccccn4)CC3)c12	.	72*	18	.	4	1	56*
C[C@H]1[C@@H](OS(=O)(=O)O)C[C@@H]2C[C@H]([C@@H](O)c3cc(=O)[nH]c(=O)[nH]3)NC3=NC[C@H]1N32	.	97*	98*	.	2	74*	.
COc1ccc(CC2C(=O)NC(C)C(=O)N(C)C3C(=O)N(C)C(Cc4ccc(O)c(c4)Oc4ccc(cc4)C3O)C(=O)NC(C)C(=O)NC(C)C(=O)N2C)cc1 (stereo not given)	44	96*	.	110*	-1	104*	98*
O=Cc1cn(Cc2ccc(Br)cc2)c2ccccc12	21	77*	30	10	4	20	74*
Cc1ccc(N2C(=O)NC(=O)/C(=C/c3ccc(OC(=O)c4cccs4)cc3)C2=O)cc1	.	-28	6	-6	34*	-16	.
COc1ccc(-c2ccc([C@H]3[C@H]4CN(C(=O)Cc5ccncc5)CCCCN4[C@H]3CO)cc2)cc1	0	.	.	60	.	.	.
CC1=CC2OC3CC4OC(=O)C=CC=CC(C(C)O)OCC(O)C5(C)OC5C(=O)OCC2(CC1O)C4(C)C31CO1 (stereo not given)	45	102*	98*	102*	-2	90*	.
O=C(Cc1ccccn1)N1CCCCN2[C@H](C1)[C@H](c1ccc(-c3ccccc3)cc1)[C@@H]2CO	-6	.	.	-11	.	.	.
CCOC(=O)CC(NC(=O)C(Cc1ccc(N(CCCl)CCCl)cc1)NC(C)=O)C(=O)OCC (stereo not given)	68*	38	39	7	-3	47	.
CCOC(=O)c1c(N)n(CCCOC(=O)c2ccco2)c2nc3ccccc3nc12	.	6	14	.	-8	89*	.
Cc1ccc(N2C(=O)NC(=O)/C(=C\c3ccoc3)C2=O)cc1	-3	9	4	-3	8	9	.
CC(=O)O[C@H]1C[C@@H]2OC3C=C(C)CCC3(C)[C@@]1(C)[C@@]21CO1 (stereo not given in full)	27	96*	98*	110*	5	66*	.
O=C(Cc1ccccn1)N1CCCCN2[C@H](CO)[C@@H](c3ccc(C#Cc4ccccc4)cc3)[C@H]2C1	1	.	.	-15	.	.	.
CCOC(=O)[C@@H]1[C@@H]2NC(=S)N(C)[C@@]1(C)Oc1ccccc12	-7	.	.	7	.	.	.
O=Cc1cn(Cc2cccc(F)c2)c2ccccc12	.	85*	11	23	-1	2	65*
COc1ccc(C#Cc2ccc([C@@H]3[C@H](CO)N4CCCCN(C(=O)Cc5cccnc5)C[C@@H]34)cc2)cc1	-1	.	.	-4	.	.	.
CCN(CC)S(=O)(=O)c1ccc(N=Cc2c(O)n(-c3ccccc3)c(=O)[nH]c2=O)cc1	.	-6	13	.	9	23	.
COC(=O)[C@@H]1[C@@H](CO)[C@@H]2Cn3c(ccc(C4=CCCCC4)c3=O)[C@H]1N2C(=O)NC(C)C	11	.	.	-5	.	.	.
COC(=O)[C@H]1[C@H](CO)[C@H]2Cn3c(ccc(-c4ccccc4F)c3=O)[C@@H]1N2	-46	.	.	2	.	.	.
SMILES	EWS-Fli block	Peg3 prom inh-1	Shn3 3UTR inh	PAX8 inh HTS	ABHD5 PLIN5 PPI	TRPM1 prom inh	Peg3 prom inh-2
CCC(C)(O)C(=O)OC1C(=O)OC2CC3C(C)=CC(O)C(O)C3(C)C3C4(O)OCC23C1C(C)C4O (stereo not given)	23	95*	5	.	3	.	.
CNCC(O)c1cc(OCc2ccccc2)c(OCc2ccccc2)cc1F (stereo not given)	1	98*	23	-1	14	-20	89*
CC(=O)c1cn(Cc2ccc(F)cc2)c2ccccc12	22	15	23	12	0	12	.
NC(=Nc1ccccc1)NN=Cc1c[nH]c2ccccc12	40	33	42	45	3	88*	.
COc1ccc(-c2ccc([C@H]3[C@@H](CO)N4CCCCN(C(=O)Cc5ccccc5)C[C@@H]34)cc2)cc1	.	.	.	-13	.	.	.
C=Cc1cc(OC)c2c(c1)c(=O)oc1c2cc(OC)c2c(O)ccc(C3OC(C)C(O)C(C)(O)C3O)c21 (stereo not given)	28	106*	12	89*	7	78*	98*
N#Cc1cccc(-c2ccc([C@@H]3[C@@H](CO)N4CCCCN(C(=O)Cc5ccccc5)C[C@@H]34)cc2)c1	7	.	.	-2	.	.	.
C[C@]12CC[C@H]3C(CCC4(O)CC(O)CC[C@]34C=O)C1=CC[C@H]2c1ccc(=O)oc1 (stereo not given in full)	22	105*	7	-38	1	?	97*
COc1cccc(C2CC3C(=O)C=CC2N3Cc2ccccc2)c1 (stereo not given)	-2	68*	25	-2	0	23	71*
CC(C)(C)n1nnnc1C(CCc1ccccc1)N1CCC(n2c(=O)[nH]c3ccccc32)CC1 (stereo not given)	20	84*	-4	16	12	.	82*
Cc1ccc(S(=O)(=O)c2nc(-c3ccccc3Cl)oc2N(C)C2CCN(C)CC2)cc1	25	64*	-12	26	7	.	78*
COC(=O)C1=C(c2ccc(F)cc2OCc2ccccc2)C[C@@H]2CC[C@H]1N2C(=O)NCc1ccc(F)cc1	8	15	31	7	-1	-2	.
CCN(CC)C(=O)Cn1cc(/C=C2\C(=O)NC(=O)N(c3ccccc3F)C2=O)c2ccccc21	6	58*	44	21	23*	10	92*

Screening results: PubChem BioAssay, several laboratories
